Many of the other results were omitted from the sample, so hits are more common in it than they were.
Pf Dd2 inh – Plasmodium falciparum Dd2 growth inhibition; P. falciparum Dd2 growth, SYBR Green, 72 h; Potency, µM (top dose mostly 28.9 µM), for the others: at the highest dose activity, negative = inhibition, hits mostly inhibitors; hit rate 4.3% among 120,000; AID 1347417; active = well fitted inhibition curve with a large enough effect;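 note: plate controls were DMSO vehicle for no effect and reference drug for full effect; nearly all actives have a fitted effect of over 65% in size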
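Readout: SYBR Green fluorescence, 485 nm excitation, 535 nm emission, after ~16 h lysis at 37C. Before that, Dd2-infected red cells (2.5% hematocrit) grew 72 h with compound, 29 uM top final concentration.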
* hit, by the source's call; i = inactive; [ ] = remark or other dose. Potency is the fitted concentration of half-maximal effect.

SMILES	Pf Dd2 inh
CSCC(=O)N1CC[C@H](NC(=O)NC2CCCCC2)[C@H]1C(=O)N[C@H](Cc1ccccc1)C(N)=O	4%
O=C(NCc1ccco1)Nc1cccc(-c2ccc(N3CCCC3)nn2)c1	11µM*
COCCNC(=O)NC[C@H]1O[C@@H]2C[C@@H](CC(=O)NCc3nccn3C)O[C@@H]2[C@@H]1O	16%[44.1 µM]
COc1cccc(C(=O)N2CC[C@@H]3CN(S(C)(=O)=O)[C@@H]3C2)c1C	i
COc1ccccc1OC1(C(=O)O)CCN(C(=O)c2ccoc2C)CC1	-9%
COc1ccc(CN2CCC(n3cc[nH]c3=O)CC2)cc1	0%[44.1 µM]
COc1ccc(NC(=O)[C@@H]2COCC(=O)N2Cc2ccccc2)cc1	i
COc1ccc(-c2ccnc(N[C@H]3CO[C@H]4[C@@H]3OC[C@@H]4NC(=O)Nc3cccc(C#N)c3)n2)cc1	-29%
COc1ccc(CN2CCCC(c3nn(-c4ccccc4)c(=O)[nH]3)C2)cc1 (configuration not stated)	-17%
CCCCOc1cccc(C(=O)N2CCN(CCc3ccncc3)CC2)c1	-29%
CC(C)c1ccc(NC(=O)O[C@@H]2CO[C@H]3[C@@H]2OC[C@@H]3NS(=O)(=O)c2cccs2)cc1	2.2µM*
COCCCNC(=O)C1COC2(CCC(C)CC2)N1C(=O)c1ccccc1F (configuration not stated)	0%
COc1ccc(/C=C/c2ccc3c(c2)C(=O)N2CC[C@H](NC(=O)CCC(=O)O)[C@H]2C(=O)N3)cc1	-15%
Cc1cc(N2CCN(C)CC2)nc2ccc(NC(=O)Nc3ccc(Cl)cc3)cc12	11µM*
O=C(Nc1ccccc1)[C@@H]1C[C@@H](c2ccc(F)cc2)N([S+](=O)([O-])c2cccnc2)C1	10%[44.1 µM]
CCn1cc(S(=O)(=O)N2CCC3(CC2)C(C(=O)O)CC(=O)N3C)c(C)n1 (configuration not stated)	-5%
Cc1ccc(-c2nnc(C3CN(C(=O)c4cccc(C)c4)CC34CCOCC4)o2)cc1 (configuration not stated)	i
Cc1ccc2nc(N(Cc3cccnc3)C(=O)C3COc4ccccc4O3)sc2c1 (configuration not stated)	6%
Cc1cc(N2CCN(c3cccc(C(F)(F)F)c3)CC2)n2nc(-c3ccccc3C)nc2n1	11µM*
O=C(C1CCCC1)N1CC2(CCNC2)OCc2ccccc21 (configuration not stated)	-11%
COC(=O)c1ccc2c(c1)nc1n2[C@@H](CNCc2ccccc2)COC1	-24%[44.1 µM]
O=S(=O)(N[C@H]1[C@H](O)[C@H](O)C[C@@H]1c1ccccc1)c1ccc(C(F)(F)F)cc1	-26%[44.1 µM]
CCC(=O)Nc1ccc(-c2nnc3n2CCCC3)cc1	21%
O=C(Nc1cccc(C(F)(F)F)c1)N[C@H]1CO[C@H]2[C@@H]1OC[C@@H]2n1nnnc1-c1ccc2c(c1)OCO2	i
CCn1ncc(C(=O)N2CCC(C3CCN(S(C)(=O)=O)CC3)C2)c1C (configuration not stated)	-4%
SMILES	Pf Dd2 inh
Cc1nccn1CCCNC(=O)c1ccc2nc(C3CC3)oc2c1	-10%
C[S+](=O)([O-])c1ccc(-c2nc(C(=O)N3CCOCC3)n3ccccc23)cc1	18%
Cn1cnc(C(=O)N2CCC(N(Cc3ccccc3)C3CCOCC3)CC2)c1	-7%
CCOC(=O)c1cnc2c(ccc3ccccc32)c1Nc1ccc(OCC)cc1	18%
O=C(Cn1nc2c(cc1=O)CCCCC2)N1CCN(CCc2ccncc2)CC1	-6%
COc1ccc(CN2CC3(CCN(C(=O)Cn4c(=O)oc5ccccc54)CC3)C2=O)cc1	i
CN1Cc2ccccc2NC(=O)C12CCNC2 (configuration not stated)	10%[44.1 µM]
Cc1cccc(Cn2c(SCc3ccc(C(=O)NC4CCCCC4)cc3)nc3ccncc32)c1	-16%
O=C(C1CCN(S(=O)(=O)c2cccc3nonc23)CC1)N1CCN(c2ccccc2)CC1	i
CCCNC(=O)N1CCC(c2noc(COc3ccc(C)cc3)n2)CC1	8.9µM*
O=C(N[C@H]1C[C@@H](CO)N(Cc2cccs2)C1)c1cccnc1	5%
CCc1cnc(N)nc1N1CCN(c2cnccn2)CC1	-14%
O=C(NCc1ccc2c(c1)OCO2)C1CN(c2ccc(Cl)cc2)C(=O)N1 (configuration not stated)	13%
CC(=O)NCCCC(=O)N1CCOC2(CCN(C(=O)c3c(C)noc3C)CC2)C1	18%
COc1ccc(-n2c(SCC(=O)NCc3ccc(C)cc3)nc3n[nH]c(C)c3c2=N)cc1	10µM*
CC1CCC2(CC1)NC(=O)N(CC(=O)Nc1ccc(Br)cc1F)C2=O (configuration not stated)	49%
CC1=NS(=O)(=O)N(C)C=C1C(=O)OCc1noc(-c2ccccc2C)n1	21%
Cc1ccc(Cl)cc1N1CCN(C(=O)C2CCCN(Cc3nc(-c4cccc(Cl)c4)oc3C)C2)CC1 (configuration not stated)	-4%
CC1(C)[C@H](Cc2cc(COc3ccccc3)on2)C[C@@H]1NC(=O)COc1ccccc1	8.9µM*
COc1ccccc1CCNC(=O)C1CCN(c2nnc(-n3cccc3CNc3ccc(C)cc3)s2)CC1	-10%
CN(CCc1ccccn1)C(=O)CCC[C@@H]1[C@H]2CCCN3CCC[C@@H](CN1C(=O)c1cccnc1)[C@@H]23	-11%
COc1ccc(CNC(=O)Cn2c(=O)oc3cc(S(=O)(=O)N4CCCC4)ccc32)cc1	-1%
COc1ccc(Nc2cnc3ccc(-c4ccc(F)cc4)nn23)cc1OC	2.8µM*
Cc1ccc(C(=O)N2CCC3(CC2)N=C(c2ccc(Cl)cc2)NO3)cc1F	-12%
CCc1ccc(CN2CCC(CO)(CN3CCCC3)CC2)cc1	7.1µM*
SMILES	Pf Dd2 inh
CCOc1ccccc1NC(=O)CN1C(=O)C(c2ccccc2)=NC12CCCCC2	i
Cc1c(Cl)cccc1NC(=O)C(C)n1c(=O)cc(-c2ccccc2)c2c(C)nn(C)c21 (configuration not stated)	i
COc1ccc(-c2noc(-c3ccc(NC(C)c4ccccc4)c([N+](=O)[O-])c3)n2)cc1OC (configuration not stated)	2%
O=C(NCc1ccc2c(c1)CCN2C(=O)c1ccc(F)cc1)c1ccco1	2.8µM*
Cc1nn(CC(=O)N2CCN(c3ccc(F)cc3)CC2)c(=O)c2nc(C(C)C)sc12	i
COc1cccc(CN2CCn3c(nn(-c4ccncc4)c3=O)C2)c1	-6%
CC(C)NC(=O)C(C)[C@@H]1CC[C@@]2(C)CC[C@H](NC(=O)c3cncnc3)[C@@H](C)[C@@H]2[C@H]1O (some centres not stated)	0%[44.1 µM]
Cc1ccc(-n2c(C)cc(/C=C(\C#N)C(=O)Nc3ccc(C)c(C)c3)c2C)cc1	2%
CC(C)c1ccc(N2C(=S)N[C@H]3[C@@H](O)[C@H](O)C[C@@H](C(=O)N(C)Cc4ccccc4)[C@H]32)cc1	13µM*
CC(=O)N1CCC(NC[C@H]2COCc3nc4cc(F)ccc4n32)CC1	-10%[44.1 µM]
CC1(C)[C@H](Cc2cc(CO)on2)C[C@@H]1NC(=O)c1ccco1	1%[44.1 µM]
Cn1nccc1C(=O)N1CCC2(CC1)OC(=O)N(Cc1ccccc1C#N)C2(C)c1ccccc1 (configuration not stated)	10µM*
COc1ccc(CNC(=O)[C@@]23CCCC[C@H]2N(CCC(C)C)C(=O)CC3)cc1OC	i
O=C1NCCCCCCN(C(=O)CCc2nc3ccccc3s2)[C@H]2CCC[C@@H]12	-23%
O=C(CN1C(=O)NC2(CCCCC2)C1=O)Nc1ccc2c(c1)OCO2	-2%
CC(C)N1CCC(N2CCCC(N3CCN(c4cccc(C(F)(F)F)c4)CC3)C2)CC1 (configuration not stated)	14µM*
